Sfp inh = Sfp phosphopantetheinyl transferase inhibition. AID 1490. 310,000 compounds, 3.5% hits. Potency, µM, for the others: largest response in the series, negative = inhibition, usual class: inhibitors. Biochemical Sfp PPTase activity, qHTS;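 note: the enzyme is Sfp with the accession as filed and its product quenches rhodamine fluorescence; 0% = enzyme reaction without inhibitor and -100% = no enzyme wells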
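Sfp 15 nM + cpd, 15 min RT; start w/ rhodamine-CoA 5 uM, BHQ-2-YbbR 12.5 uM (final); 50 mM Hepes pH 7.6, 10 mM MgCl2, 0.01% NP-40, 0.01% BSA; read 525/598 nm at 0 and 30 min.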
PLK1 PBD inh = blocks phosphopeptide binding to human PLK1 polo-box domain | P53350 | Plk1 PBD binding of FITC phosphopeptide, fluorescence polarization | Potency, µM, for inactives: max response, negative = inhibition, usual class: inhibitors | 360,000 compounds, 2.8% hits | AID 720504; note: series mostly up to about 57 µM; nearly all actives have a fitted effect of over 65% in size
VDR inh = blocks the human vitamin D receptor; P11473; VDR-SRC2-3 peptide fluorescence polarization, 2 h; Potency, µM, without a hit: max response, negative = inhibition, most hits filed as inhibitors; 400,000 compounds, 0.93% hits; AID 504847
Target sequence (P11473 whole entry, looked up): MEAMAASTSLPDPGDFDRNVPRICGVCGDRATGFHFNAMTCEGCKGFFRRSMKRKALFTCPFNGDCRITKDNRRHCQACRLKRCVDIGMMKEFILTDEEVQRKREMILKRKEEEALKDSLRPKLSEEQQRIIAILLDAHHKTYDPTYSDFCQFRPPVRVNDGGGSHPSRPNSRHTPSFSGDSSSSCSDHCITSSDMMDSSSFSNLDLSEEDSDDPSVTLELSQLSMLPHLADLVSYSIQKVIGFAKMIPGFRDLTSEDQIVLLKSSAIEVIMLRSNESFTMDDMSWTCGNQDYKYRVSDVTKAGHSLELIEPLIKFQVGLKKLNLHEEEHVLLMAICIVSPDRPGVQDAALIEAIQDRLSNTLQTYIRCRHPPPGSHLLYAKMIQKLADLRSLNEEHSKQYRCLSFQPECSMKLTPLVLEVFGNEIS
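Signal is fluorescence polarization, reporting how far test compounds block the interaction of VDR with the SRC2-3 coregulator peptide after a 2 h room-temperature incubation.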
ALOX12 inh = blocks human arachidonate 12S-lipoxygenase; P18054; purified 12hLO, xylenol orange hydroperoxide absorbance; Potency, µM (highest dose often 108 µM), without a hit: at the highest dose activity change, negative = inhibition, actives largely listed as inhibitors; 580,000 compounds, 1.1% hits
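Hydroperoxide product was detected by ferrous iron/xylenol orange as the 573 to 405 nm absorbance ratio. Arachidonic acid at 40 uM (final) was turned over for 30 min at room temperature by 150 nM human 12hLO, pH 7.0 Hepes buffer, after 15 min compound preincubation.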
An asterisk follows results filed as active; ? = inconclusive; . = not tested or not shown; [ ] = remark or other dose. The list is not random: actives were taken first. Their share in the collection is about 4.2%. Calls come from the whole dose curve; as a rule, active = well fitted curve in the direction sought with a large enough effect; inconclusive = small, poorly fitted or top-dose-only effect, or another doubt; inactive = no such curve, though single readings can be large; an effect the other way counts as inactive or inconclusive. Unless noted, % is set by controls: 0 for no effect and ±100 for the full control effect; potency is the fitted concentration of half-maximal effect.

SMILES	Sfp inh	PLK1 PBD inh	VDR inh	ALOX12 inh
CC/C(=N/Nc1cccc(C)c1)c1cnnc(SC)n1	-17%	-6%	-3%	7.9µM*
CC(C)CSC1=NSC2=NC(=O)/C(=C\c3ccccc3)C(=N)N12	33%	27µM*	-18%	-20%
COc1ccc(NC(=O)[C@@H]2CC=C[C@@H]3CCN(Cc4ccc(Cl)c(Cl)c4)C(=O)[C@@H]32)cc1	.	-15%	-5%	-6%
Cc1ccc(C)c(C(=O)CSc2n[nH]c(C)n2)c1	79µM*	?	?	-8%
c1ccc(CCc2nn3c(C4COc5ccccc5O4)nnc3s2)cc1 (stereo not given)	-72%	24µM*	-77%	?
O=C(NCCNC(=O)c1ccccn1)c1ccc(F)cc1	1%	4%	-21%	1%
O=C(COc1ccccc1[N+](=O)[O-])Nc1ccccc1N1CCCC1	20µM*	-11%	-11%	-4%
COCCN1Cc2cc3cc(C)ccc3nc2SC1=Nc1ccc(OC)cc1	20µM*	-1%	-11%	-6%
CN(CCc1ccccn1)C1CCCN(S(=O)(=O)c2ccc(F)c(Cl)c2)C1 (stereo not given)	-4%	-5%	-19%	-27%
Cc1ccsc1/C=C1/SC(N2CC(C)OC(C)C2)=NC1=O (stereo not given)	56µM*	30µM*	-17%	?
CN(C)C(=S)N=c1ssc(=S)n1Cc1cccnc1	.	27µM*	50µM*	?
O=C(CCCCn1c(=O)c2ccccc2n(Cc2ccc(F)cc2Cl)c1=O)NCCc1ccc(Cl)cc1	.	.	3%	-12%
CN(CC1CCOC1)C(=O)c1ccco1 (stereo not given)	.	.	.	13%
Cn1ccnc1CN1C(=O)CO[C@H]2CN(C(=O)c3ccccn3)C[C@H]21	.	.	.	26%[176 µM]
CC(=O)Nc1sc2c(c1C(c1ccccn1)N1CCN(C)CC1)CCCC2 (stereo not given)	-6%	2%	-2%	19%
S=C(NCCc1ccccc1)Nc1ccccn1	-9%	-13%	-5%	22µM*
O=c1[nH]c2ccccc2nc1/C=C/c1ccc(Cl)cc1	10%	3.4µM*	22µM*	-5%
COc1cc(/C=C\c2ccc(OC)cc2OC)cc(OC)c1	50µM*	.	5%	0%
CCC(=O)c1c(OCc2ccccc2)ccc2c(C)cc(=O)oc12	-6%	.	.	.
COC(=O)c1ccc(COC(=O)c2ccc(SC)cc2OC)cc1	-7%	27µM*	?	-8%
CCCCOc1ccccc1NC(=O)c1ccc(=O)[nH]c1	14%	30µM*	-21%	-1%
CCOC(=O)c1cnc2ccc(OCC)cc2c1NCCc1ccc(OC)c(OC)c1	.	.	-2%	-12%
O=C(CSc1ccc2nnc(-c3cccnc3)n2n1)NCc1ccco1	50µM*	-5%	-22%	27%
O=C(Cc1cccc2ccccc12)Nc1ccccc1C(=O)O	10%	-11%	-5%	0%
COc1ccc(NC(=O)c2nn(-c3ccccc3)ccc2=O)cc1	.	.	.	-9%
SMILES	Sfp inh	PLK1 PBD inh	VDR inh	ALOX12 inh
COc1cc2c(cc1OC)-c1cc(NC3CCCCC3)nc(=O)n1CC2	8%	0%	11%	25µM*
CN(C)/C=C/C(=O)c1cnc(-c2ccc(Cl)cc2)s1	7%	-5%	10%	32µM*
CCc1ccc(NC(=O)COC(=O)/C(=C/c2ccccc2OC)c2ccccc2)cc1	23%	3%	-17%	-3%
CN(Cc1nc(-c2ccc(C(F)(F)F)cc2)no1)C1CCOCC1	-11%	-4%	10%	-2%
CCOC(=O)c1cnc(-n2nc(C)cc2C)nc1NCCc1ccccc1	50µM*	-1%	-13%	45µM*
CC(C)(C)c1ccc(-c2nc3[nH]c(=O)cc(NC(=O)c4ccco4)n3n2)cc1	40µM*	24µM*	-8%	1%
O=C(NC1CCCCCCC1)C1=COCCO1	6%	0%	5%	16%
O=C(CN1C(=O)C(c2ccccc2)=NC12CCCCC2)NC1CCCCC1	.	.	.	7%
CCNC(=S)N/N=C/c1cccc(F)c1	.	.	.	-29%
COc1cccc(Nc2nc(NCCO)c3ccccc3n2)c1	20µM*	5%	2%	?
CNc1ncncc1-c1ccc(C(=O)N(C)C)cc1	-22%	.	7%	32µM*
Cc1ccccc1-c1cncnc1NCc1cccnc1	79µM*	.	50µM*	?
COc1ccc(CCNC(=O)C(C)C2CCOCC2)cc1OC (stereo not given)	.	.	.	32%
CCCCc1ccc(/C=C2/C(=O)ON=C2c2ccccc2)s1	-11%	-11%	?	-26%
CCCN(CC1CCOC1)C(=O)NC1CCCC1 (stereo not given)	.	.	.	45%
CCOc1cc(S(=O)(=O)NCc2cccs2)ccc1Cl	16%	27µM*	2%	0%
Cc1ccc(S(=O)(=O)C(CCC(=O)N2CCOCC2)S(=O)(=O)c2ccc(C)cc2)cc1	16%	-9%	3%	-8%
O=C(Nc1nc(-c2cccs2)c(-c2ccccc2)s1)c1ccco1	?	-9%	9%	13%
Nc1nc(SCC(=O)c2ccc([N+](=O)[O-])cc2)n[nH]1	32µM*	?	?	?
O=C(Nc1cccc2nsnc12)c1ccc(-c2cccc(Cl)c2)o1	25µM*	?	?	?
Cc1ccc(C(=O)Nc2cccc(C(=O)NCc3ccccc3)c2)cc1	-5%	-18%	-9%	-9%
CCc1ccc2[nH]c(=O)c(CN(Cc3ccccc3)Cc3nnnn3Cc3ccco3)cc2c1	18µM*	-12%	5%	9%
COc1ccc(CN2CCn3c(nnc3C3CCNCC3)C2)cc1	.	.	.	10%[6.33 µM]
COC(=O)c1sc2ncccc2c1OCc1cccc(Cl)c1	-12%	0%	-7%	0%
O=c1[nH]nc(N/N=C/c2ccc(Cl)cc2Cl)c(=O)[nH]1	56µM*	24µM*	?	0%
CCOc1c(C)cc(S(=O)(=O)NCc2cccnc2)c(C)c1C	-2%	-6%	11%	11%

Screening data: PubChem, National Center for Advancing Translational Sciences (NCATS)
